PI5P4K alpha inh – qHTS for Inhibitors of phosphatidylinositol 5-phosphate 4-kinase (PI5P4K) | hit rate 1.2% among 330,000 | PI5P4Kalpha enzyme, ADP-Glo luminescence, 60 min; stronger effect = lower value | Phosphatidylinositol 5-phosphate 4-kinase type-2 alpha (Homo sapiens), P48426 | max response, %; active = max response of -50% or lower; inconclusive = between -30% and -50%; inactive = -30% or higher; note: value at the top dose of about 77 µM
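Enzyme plus substrate dispensed, test compounds pinned in, then ATP (5 microM final) added. After 60 min at RT, ADP-Glo reagent 1 for 45 min and reagent 2 for 30 min preceded luminescence imaging.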
GoLoco inh red – qHTS Assay for Inhibitors of RGS12 GoLoco Motif Activity (Red Fluorophore) | Guanine nucleotide-binding protein G(i) subunit alpha-1 (Homo sapiens), P63096 | Gai1:RGS12 GoLoco peptide FP, rhodamine, 10 min | Potency, µM (top dose mostly 61.6 µM), for inactives: top-dose activity, negative = inhibition, usual class: inhibitors | hit rate 0.44% among 230,000 | AID 880, 2007; active = well fitted inhibition curve with a large enough effect, not every such curve was filed as active; inactive = no such curve, though single readings can be large or run the other way; note: potency is the fitted concentration of half-maximal effect; nearly all actives have a fitted effect of over 30% in size
Pin1 inhibitor – qHTS Assay to Find Inhibitors of Pin1 | Peptidyl-prolyl cis-trans isomerase NIMA-interacting 1 (Homo sapiens), Q13526 | Pin1 FP peptide displacement, HiFluor488, 10 min | AID 504891, 2011 | Potency, µM (doses to about 115 µM), without a hit: at the highest dose activity, negative = inhibition, usual class: inhibitors | hit rate 0.009% among 390,000; active = well fitted inhibition curve with a large enough effect in the polarisation, with a control signal flat, not every such curve was filed as active; inconclusive = small, poorly fitted or top-dose-only effect, or effect the other way, or a change in a side signal; inactive = no such curve, though single readings can be large or run the other way; the % refers to the polarisation; note: potency is the fitted concentration of half-maximal effect
KAT2A inh – qHTS Assay for Inhibitors of GCN5L2; Histone acetyltransferase KAT2A (Homo sapiens), Q92830; Potency, µM (top dose mostly 58.9 µM), for the others: at the top dose activity change, negative = inhibition, hits mostly inhibitors; hit rate 0.21% among 390,000; GCN5L2 HAT assay, ThioGlo1 CoA-SH fluorescence; note: potency is the fitted concentration of half-maximal effect
Target sequence (Q92830 whole entry, looked up): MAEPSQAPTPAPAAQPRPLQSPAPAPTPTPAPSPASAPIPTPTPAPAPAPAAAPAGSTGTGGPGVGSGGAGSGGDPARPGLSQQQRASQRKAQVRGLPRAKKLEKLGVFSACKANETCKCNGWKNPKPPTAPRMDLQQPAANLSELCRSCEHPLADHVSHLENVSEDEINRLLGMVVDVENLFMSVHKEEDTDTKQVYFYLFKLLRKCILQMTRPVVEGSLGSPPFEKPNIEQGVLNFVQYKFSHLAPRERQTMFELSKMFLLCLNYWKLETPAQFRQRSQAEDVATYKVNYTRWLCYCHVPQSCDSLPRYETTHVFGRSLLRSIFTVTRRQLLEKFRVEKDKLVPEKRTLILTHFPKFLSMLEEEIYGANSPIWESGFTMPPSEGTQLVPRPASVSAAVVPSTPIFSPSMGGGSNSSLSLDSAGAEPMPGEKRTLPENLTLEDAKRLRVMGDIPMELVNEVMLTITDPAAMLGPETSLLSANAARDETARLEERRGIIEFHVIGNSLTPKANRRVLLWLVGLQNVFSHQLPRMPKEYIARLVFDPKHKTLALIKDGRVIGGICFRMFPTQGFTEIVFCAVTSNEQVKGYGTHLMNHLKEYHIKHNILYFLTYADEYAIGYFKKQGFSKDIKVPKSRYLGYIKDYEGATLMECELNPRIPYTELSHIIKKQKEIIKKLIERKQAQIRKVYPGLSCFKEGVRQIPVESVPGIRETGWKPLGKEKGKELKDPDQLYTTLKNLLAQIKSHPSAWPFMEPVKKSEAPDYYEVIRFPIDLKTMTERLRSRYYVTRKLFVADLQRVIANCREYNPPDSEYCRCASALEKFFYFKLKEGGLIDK
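ThioGlo1-coupled HAT assay: 20nM GCN5L2, 70uM acetyl-CoA, 75uM H3(1-25) peptide, pH 7.5. Fluorescence read at 340/540nm at start and after 20 min at room temperature.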
PGK inhibitor – qHTS Assay to Find Inhibitors of Phosphoglycerate Kinase; Potency, µM (highest dose often 57.5 µM), without a hit: at the highest dose activity change, negative = inhibition, actives largely listed as inhibitors; Phosphoglycerate kinase, glycosomal (Trypanosoma brucei brucei), P07378; PGK/GAPDH coupled, Kinase-Glo luminescence, 60 min; hit rate 0.043% among 380,000; AID 602233, 2012; note: potency is the fitted concentration of half-maximal effect; nearly all actives have a fitted effect of over 60% in size
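Luminescent ATP detection (Kinase-Glo Plus) follows a 60-minute room-temperature incubation, with wells lacking PGK as controls. Buffer: 100 mM TEA (pH 7.6), 5 mM MgCl2, 0.01% Tween-20. Coupling enzyme GAPDH (100 nM final) supplies unstable 1,3-BPG in-well.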
PI4K2A inh – qHTS for small molecular inhibitors of PI4K2A; Phosphatidylinositol 4-kinase type 2-alpha (Homo sapiens), Q9BTU6; purified PI4K2A, ADP-Glo luminescence, 1 h; stronger effect = lower value; activity change, negative = inhibition, % at 76.9 µM; hit rate 0.13% among 420,000; in the data active = activity change below about -50%; inconclusive = mostly about -30% to -49%;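 note: -100% = wells without enzyme as full effect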
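In this quantitative HTS, ADP production by PI4K2A was quantified luminescently after 1 h at ambient temperature; 100 microM adenosine served as plate-quality control.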
The depositor's hits bear a star; i = inactive; ? = inconclusive; / = no result given; [ ] = remark or other dose. Shown are actives, neighbours in structure and some others; about 1.2% of the full set was active somewhere. Unless noted, calls come from the whole dose curve; as a rule, active = well fitted curve in the direction sought with a large enough effect; inconclusive = small, poorly fitted or top-dose-only effect, or another doubt; inactive = no such curve, though single readings can be large; an effect the other way counts as inactive or inconclusive. Unless noted, % is set by controls: 0 for no effect and ±100 for the full control effect.

SMILES | PI5P4K alpha inh | GoLoco inh red | Pin1 inhibitor | KAT2A inh | PGK inhibitor | PI4K2A inh
COc1ccc(/C=C2\SC(=S)N(NS(=O)(=O)c3ccccc3)C2=O)c(OC)c1 | -58* | / | 16% | -4% | -10% | -13
S=c1nc(-c2ccc(Cl)cc2)[nH][nH]1 | ? | 1% | 1% | -7% | i | -3
COc1cc(/C=C(\C#N)c2nc3ccccc3s2)cc([N+](=O)[O-])c1O | -72* | 65% | ? | ? | ? | -1
O=C(N/N=C/c1cc([N+](=O)[O-])ccc1O)c1ccc(COc2ccc3c(c2)CCC3)o1 | -56* | / | 14% | -12% | 0% | -9
C=CCn1c(P(=O)(O)c2ccccc2)nc2ccccc21 | -3 | 5.6µM* | ? | -3% | 8% | 4
CCc1nnc(NS(=O)(=O)c2ccc(Nc3ccc([N+](=O)[O-])c4nonc34)cc2)s1 | -57* | 129% | ? | -7% | -26% | -26
O=C(OCC(=O)c1ccc(Cl)s1)c1cnccn1 | -52* | / | 23% | -6% | i | 1
CC1=NN(c2cccc(Cl)c2)C(=O)C1 | 8 | 1% | 0% | -18% | 0% | -60*
CC(=O)c1ccc(-c2cnc3c(NC=O)cc(-c4cccc(C(=O)N(C)C)c4)cn23)cc1 | -59* | / | / | / | / | -5
COCCn1c(C)cc(C(=O)COC(=O)c2cncc(Br)c2)c1C | 0 | 9% | -5% | -1% | 0% | -2
COc1ccc(OC)c(/C=C2\SC(=S)N(NS(=O)(=O)c3ccccc3)C2=O)c1 | ? | / | 5% | -14% | -2% | 1
Cc1ccc(N2C(=O)N3[C@H](c4ccc(Cl)cc4)[C@@H]4C(=O)N(C5CCCCC5)C(=O)[C@@H]4[C@]3(Cc3ccccc3)C2=O)cc1 | -23 | / | 17% | -7% | 2% | 1
CCOc1ccc(-c2cc3c(=O)n(Cc4nc(-c5cccc(OC)c5OC)oc4C)ccn3n2)cc1Cl | / | / | -1% | 0% | -3% | -8
O=C(Nc1ccc2nc(-c3ccco3)c(-c3ccco3)nc2c1)N1CCCCCC1 | / | 28% | ? | 14µM* | -19% | -51*
CN(CC(=O)Nc1ccccc1Cl)C(=O)COC(=O)/C=C/c1ccccc1 | 0 | / | 2% | -8% | -6% | 2
COc1cccc(C(c2c(C)[nH]n(-c3ccccc3)c2=O)c2c(C)[nH]n(-c3ccccc3)c2=O)c1O | -13 | 13% | 3% | -16% | -8% | -51*
O=S(=O)(c1ccc(N=C2NN=C(c3cc(F)ccc3F)CS2)cc1)N1CCOCC1 | -51* | -10% | 19% | -25% | -8% | -8
CCOC(=O)C1CCCN(c2ccc(NC(=O)c3snc4c(=O)[nH]c(C)nc34)cc2)C1 (stereo unspecified) | / | 15% | -1% | 2.5µM* | -9% | -8
OC(c1cccc(CN2CCCCC2)c1)c1ncc(-c2ccccc2Cl)[nH]1 (stereo unspecified) | 2 | / | / | / | / | 0
O=C(N/N=C/c1ccc(Sc2ccccn2)o1)c1cc2ccccc2cc1O | -67* | 1% | ? | ? | -5% | -25
CCOC(=O)Cn1nc(/C=C/c2ccc(OC)cc2)ccc1=O | -4 | / | -16% | / | 5% | 1
CCCc1nc2c(=O)n(C)c(=O)nc-2n(C)n1 | 0 | -3% | ? | -4% | ? | -61*
Cc1cc2nc3c(=O)[nH]c(=O)nc-3n(CC(O)C(O)C(O)COP(=O)(O)O)c2cc1C (stereo unspecified) | / | 16µM* | / | ? | / | /
CN=c1scc(-c2ccccc2F)n1/N=C/c1ccc[nH]1 | -25 | 31% | 57% | -10% | -8% | -1
O=C(N/N=C/c1ccc([N+](=O)[O-])o1)c1sc2ccccc2c1Cl | -62* | 11% | ? | -20% | -10% | -13
SMILES | PI5P4K alpha inh | GoLoco inh red | Pin1 inhibitor | KAT2A inh | PGK inhibitor | PI4K2A inh
CCOc1ccccc1N1CCN(c2nc(N)c(C#N)c(CC#N)c2C#N)CC1 | -67* | 102% | ? | -10% | i | 3
COC(=O)c1ccccc1CSc1nsc(/C=C/N(C)C)c1C#N | -57* | / | ? | -12% | -8% | 2
Cc1cc(NC(=O)c2cc(-c3ccc(C)s3)nc3ccccc23)no1 | -3 | 30% | 30% | 28µM* | -10% | -8
O=C(CCC(=O)N1CCN(c2ccccn2)CC1)c1cccs1 | -1 | / | -12% | -2% | -8% | -8
Cc1cc(NC(=O)C2Oc3ccccc3OC2C)no1 (stereo unspecified) | 11 | 5% | -9% | -9% | 9% | 2
CC(=O)c1ccccc1NC(=O)COC(=O)c1ccc2c(c1)nc(C)n2-c1ccccc1 | / | 14% | / | -1% | / | /
CC(=O)/C=C(\C)Nc1ccc(-c2cnc(-c3ccccc3)o2)cc1 | 9 | -7% | -2% | 28µM* | i | -3
CN(CC1COc2ccccc2O1)C(=S)Nc1ccccc1F (stereo unspecified) | -4 | -5% | 2% | 14% | 0% | 2
N#Cc1ccccc1NC(=O)COC(=O)c1cccs1 | -2 | / | 5% | 2% | -5% | -2
O=C(OC1Cc2c(O)cc(O)cc2OC1c1cc(O)c(O)c(O)c1-c1c(C2Oc3cc(O)cc(O)c3CC2OC(=O)c2cc(O)c(O)c(O)c2)cc(O)c(O)c1O)c1cc(O)c(O)c(O)c1 (stereo unspecified) | / | 25% | / | 14µM* | / | /
O=C(Nc1ccccc1F)c1ccc(CSc2ncccn2)cc1 | 2 | 5% | 1% | -10% | 2% | -14
Cc1ccccc1/C=N/Nc1nc2ccccc2[nH]1 | 4 | 17% | 3% | -11% | 6% | 1

From PubChem BioAssay
